# Assay outcomes deposited in PubChem BioAssay by several laboratories.
# Bfl-1 A1 inh = inhibitors of the anti-apoptotic protein A1, read as caspase activation | MEF A1-2A-BIM cells, Caspase-Glo 3/7 luminescence, 3 h; percent of clofoctol response, vehicle zero | caspase activation, % (test concentration not listed) | hit rate 0.066% among 330,000 | AID 2462;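 active = over half of replicate activation scores above 10%, or exactly half above 10 with the replicate mean above 10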
# SUMO Mot1 rescue = blocks SUMOylation pathway, rescuing yeast Mot1-301 growth; S. cerevisiae Mot1-301 growth rescue, ATP luminescence, 38.5C; percent above DMSO median, 100 means doubled; growth rescue, % at 18.8 µM; hit rate 1% among 320,000;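 active = every valid replicate shows activation above 250% relative to neutral control wells; inactive = the rest, any valid replicate at or below 250%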;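 also: OY570 slx delta 5 strain wells were the positive control but not used for scaling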
# VLA-4 inh = inhibition in a human VLA-4 binding assay | inhibition, % (about 7 µM as worked out from the volumes in the protocol) | VLA-4 expressing cells, ligand binding flow cytometry | P13612 | hit rate 0.2% among 330,000 | AID 2557; in the data active = inhibition above about 50%
# Efflux pump inh = inhibitors of Candida antifungal efflux pumps expressed in yeast. AID 485275. inhibition, % at 10 µM. hit rate 0.44% among 330,000. S. cerevisiae Candida pump triplex, Nile Red efflux;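 active = plate passing quality check with inhibition over a set limit, or well fluorescence over plate mean plus 4 SD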;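 also: Nile Red retained in pooled yeast measured as flow cytometry median fluorescence; 0% = buffer negative control and 100% = Enniatin B positive control; higher means more Nile Red kept so more efflux inhibition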
# AHR act = human AHR activation; AHR-responsive luciferase reporter cells, luminescence; activation, % at 5 µM; hit rate 2.5% among 320,000; AID 2796; P35869; in the data active = activation above about 47%;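 also: 0% = vehicle wells and 100% = reference agonist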
# Target sequence (P35869 whole entry, looked up): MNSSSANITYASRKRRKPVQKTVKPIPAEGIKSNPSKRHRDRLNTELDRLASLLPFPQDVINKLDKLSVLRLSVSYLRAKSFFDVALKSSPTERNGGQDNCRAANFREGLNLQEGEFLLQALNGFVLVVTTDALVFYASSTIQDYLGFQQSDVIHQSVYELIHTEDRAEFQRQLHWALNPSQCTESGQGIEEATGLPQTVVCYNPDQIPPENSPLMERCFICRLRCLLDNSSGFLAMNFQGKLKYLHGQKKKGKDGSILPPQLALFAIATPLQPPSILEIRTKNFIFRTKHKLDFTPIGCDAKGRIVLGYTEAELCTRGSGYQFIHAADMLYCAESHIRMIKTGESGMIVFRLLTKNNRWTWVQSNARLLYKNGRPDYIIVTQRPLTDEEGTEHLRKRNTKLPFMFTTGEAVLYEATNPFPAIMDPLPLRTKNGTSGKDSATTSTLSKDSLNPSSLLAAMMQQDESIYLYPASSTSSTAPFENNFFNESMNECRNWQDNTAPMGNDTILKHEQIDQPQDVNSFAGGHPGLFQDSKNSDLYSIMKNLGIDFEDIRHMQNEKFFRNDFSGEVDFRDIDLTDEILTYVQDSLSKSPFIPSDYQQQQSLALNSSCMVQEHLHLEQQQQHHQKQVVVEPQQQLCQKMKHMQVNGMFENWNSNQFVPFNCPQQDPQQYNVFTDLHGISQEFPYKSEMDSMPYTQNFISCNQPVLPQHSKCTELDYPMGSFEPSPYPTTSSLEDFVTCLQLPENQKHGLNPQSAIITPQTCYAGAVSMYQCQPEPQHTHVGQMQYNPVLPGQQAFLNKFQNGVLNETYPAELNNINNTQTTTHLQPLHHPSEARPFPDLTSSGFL
# ALR inh = blocks human ALR sulfhydryl oxidase activity. P55789. purified ALR, DTT oxidation, H2O2 HRP-luminol luminescence. inhibition, % (test concentration not listed). hit rate 3.8% among 290,000;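 active = mean replicate inhibition above about 79%, with every replicate also reaching it, limit read from the data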
# Cmpd fluor yeast = counter-screen for efflux pump inhibitors: compound fluorescence. shares compounds with Efflux pump inh. S. cerevisiae AD/pABC3, flow cytometry. AID 588517. hit rate 4% among 1,700. fluorescence ratio to DMSO, % at 10 µM;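 active = fluorescence ratio to DMSO above its plate's cutoff, the plate mean ratio plus 5 SD, cut at about 210% in these data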;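 also: unstained yeast with no Nile Red so the signal is compound autofluorescence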
# CaMdr1 efflux inh = blocks the Candida albicans Mdr1 efflux pump in yeast; S. cerevisiae AD/CaMDR1, Nile Red efflux, flow cytometry; hit rate 1% among 1,700; shares compounds with Efflux pump inh; inhibition, % at 10 µM; in the data active = inhibition above about 26%;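 also: 0% = DMSO vehicle and 100% = reference inhibitor; higher means more Nile Red retained so more efflux inhibition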
# CaCdr2 efflux inh = inhibitors of Candida albicans Cdr2 efflux pump | shares compounds with Efflux pump inh | S. cerevisiae AD/CaCDR2, Nile Red retention, flow cytometry | Nile Red retention ratio vs DMSO, % at 10 µM | hit rate 4% among 1,700; in the data active = Nile Red retention ratio vs DMSO above about 190%;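 also: higher ratio means more blocking of Cdr2 efflux of the dye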
# CaCdr1 efflux inh = Candida Cdr1 efflux pump inhibition; shares compounds with Efflux pump inh; S. cerevisiae AD/CaCDR1, Nile Red efflux, flow cytometry; inhibition, % at 10 µM; hit rate 1% among 1,700; AID 588522;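 active = inhibition above the screen-wide mean plus twice its standard deviation, cut at about 32% in these data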
# Starred values were filed as active, the others as inactive; i = inactive; / = no result shown. The list is not random: actives were taken first. Their share in the collection is about 7.2%.
SMILES,Bfl-1 A1 inh,SUMO Mot1 rescue,VLA-4 inh,Efflux pump inh,AHR act,ALR inh,Cmpd fluor yeast,CaMdr1 efflux inh,CaCdr2 efflux inh,CaCdr1 efflux inh
CC(=O)Nc1ccc(S(=O)(=O)N2CCN(c3nc4ccccc4n3CC(C)C)CC2)cc1,0,-10,2,1.0*,/,-12,100,0,114,0
CC(=O)c1ccc(NS(=O)(=O)Cc2ccc(Cl)cc2)cc1,0,28,-2,0.8*,2,0,103,0,101,0
Cc1c(NC(C)c2ccccc2O)c(=O)n(-c2ccccc2)n1C (centres undefined),-1,14,0,8.2*,8,54,106,0,89,0
CCOCCCNC(=S)Nc1ccc2nc(N3CCCC3)cc(C)c2c1,1,-6,3,0,9,31,/,/,/,/
Cc1cccc(NC(=O)c2nc[nH]c2C(=O)N[C@H](C)c2ccccc2)c1,-1,-6,19,0.9*,15,-3,106,0,104,0
CN(CCc1ccccn1)C(=O)c1ccc(OC(F)(F)F)cc1,0,-18,-6,0.8*,2,-1,98,0,107,0
O=C(CSc1nc2c(sc3ccccc32)c(=O)n1CCc1ccccc1)NCc1ccco1,1,47,-4,1.5*,3,-3,95,0,96,0
CC(=O)c1ccc(N(CC(=O)NC2CCCCC2)C(=O)c2csnn2)cc1,-1,6,-1,0,1,-2,/,/,/,/
COc1ccc(C(C(=O)NC(C)(C)C)N(C(=O)CCC(=O)Nc2cc(C)on2)c2cccc(F)c2)cc1 (centres undefined),0,17,1,0,-2,/,88,0,102,0
Cc1nn(C)c(C)c1/C=N/NC(=O)CCn1cc([N+](=O)[O-])cn1,0,15,17,14*,7,-9,93,0,96,0
O=c1c(-c2ccccc2)c(O)c2cccc3c2n1CCC3,-1,42,6,0,7,-12,/,/,/,/
Cc1cc(O)c(C(C)C)cc1C1(c2cc(C(C)C)c(O)cc2C)OC(=O)c2ccccc21,-1,156,-25,1.2*,-1,3,117,0,109,0
CN1CCN(C(=O)c2ccccc2-c2ccccc2C(=O)O)CC1,1,4,9,6.7*,0,2,102,0,78,0
CC1CCN(C(=O)C2c3ccccc3C(=O)N3CCc4ccccc4C23)CC1 (centres undefined),-1,16,11,0,3,0,/,/,/,/
N#CC(C(=O)NCc1ccccc1)c1nc2ccccc2nc1N1CCCC1 (centres undefined),0,9,-11,0.9*,12,-4,102,0,104,0
Cc1nnc(SCC(=O)Nc2ccccc2)n1CCc1ccccc1,1,-5,7,0,0,3,/,/,/,/
COc1ccc(Br)cc1/C=c1\sc2nc(-c3ccco3)nn2c1=O,-2,17,1,1.1*,6,4,107,0,109,0
C=CCn1c(=S)[nH]c2sccc2c1=O,2,-1,3,0.8*,0,98*,95,0,98,0
O=C(Nc1nnc(C2=COCCO2)o1)c1ccc(S(=O)(=O)N2CCCC2)cc1,0,123,4,1,-1,2,/,/,/,/
O=C(N/N=C/c1ccc(OC2CSC2)cc1)c1ccccc1,-7,21,0,0,3,-25,/,/,/,/
Cc1ccc(CSC2=Nc3ccccc3C3=NC(CC(=O)NCc4ccco4)C(=O)N23)cc1 (centres undefined),0,-9,-6,0.6*,2,14,99,0,114,0
O=C1CC(SCc2nc3ccccc3[nH]2)C(=O)N1c1ccc(F)cc1 (centres undefined),0,-22,0,0,19,32,/,/,/,/
CC1=C(C(=O)OC2CCCCCCC2)C(c2ccc(O)cc2)NC(=O)N1 (centres undefined),0,-6,-7,0,-1,5,/,/,/,/
Cc1c(NC(=O)COC(=O)c2ncc(Cl)c(Cl)c2Cl)c(=O)n(-c2ccccc2)n1C,-1,5,3,0,3,0,/,/,/,/
O=c1c2c(-c3cccs3)csc2ncn1-c1ccccc1,-1,-3,1,0,6,-1,/,/,/,/
SMILES,Bfl-1 A1 inh,SUMO Mot1 rescue,VLA-4 inh,Efflux pump inh,AHR act,ALR inh,Cmpd fluor yeast,CaMdr1 efflux inh,CaCdr2 efflux inh,CaCdr1 efflux inh
COCCN1C(=O)/C(=C/c2ccc(N3CCCC3)cc2C)SC1=S,0,i,i,2.2*,1,-5,318*,1,129,0
O=C(Nc1ccc(Oc2ccccc2)cc1)c1cnc2n(c1=O)CCS2,-6,113,0,0,-11,-2,/,/,/,/
O=C(CNC(=O)c1nn(Cc2ccccc2)c(=O)c2ccccc12)Nc1ccc(F)c(F)c1F,-1,0,7,0.9*,5,/,101,0,108,0
Cc1nn(CC(=O)Nc2ccccc2)c(=O)c2ccccc12,0,2,9,0,6,-3,/,/,/,/
COc1ccc(CCCc2nnc(SCC(=O)Nc3cc(C)c(C)cc3Br)o2)cc1,-1,188,10,0.8*,6,5,103,-1,108,0
O=C(C1CCCO1)N1CCN(S(=O)(=O)c2ccccc2)CC1 (centres undefined),1,68,13,5.9*,0,1,94,0,76,0
O=C(OCC(=O)N1CCCc2ccccc21)c1cc(S(=O)(=O)N2CCOCC2)ccc1O,0,-5,-9,0,0,4,/,/,/,/
COC(=O)C(CC(C)C)NC(=O)CSc1nc(-c2ccccc2)c(C#N)c(=O)[nH]1 (centres undefined),2,3,-88,0,1,4,/,/,/,/
O=C1c2cccc3c([N+](=O)[O-])ccc(c23)C(=O)N1c1ccccn1,-1,75,-276,0.7*,-2,31,149,1,139,1
O=C1OC(c2ccco2)=N/C1=C\c1ccc(-c2cccc(C(F)(F)F)c2)o1,0,21,-7,1.2*,5,20,93,0,112,0
NC(=O)c1nsc(C(=O)N(Cc2ccco2)C(C(=O)NCc2ccccc2)c2ccc(O)cc2)c1N (centres undefined),0,-23,-19,0,13,-6,/,/,/,/
O=C(COC(=O)CSc1ccc2ccccc2c1)NC1CCCC1,0,-9,0,25*,18,100*,115,0,108,0
